Shown are actives, neighbours in structure and some others; about 3.1% of the full set was active somewhere.
rTrxR1 inhibitor = rat TrxR1 inhibition. 1% of 390,000 active. recombinant rTrxR1, NADPH fluorescence consumption, selenite substrate. AID 588453. Potency, µM (highest dose often 114 µM), for the others: at the top dose activity change, negative = inhibition, most hits filed as inhibitors; note: % is set by controls: 0 for no effect and ±100 for the full control effect; nearly all actives have a fitted effect of over 65% in size
Target sequence (O89049 whole entry, looked up): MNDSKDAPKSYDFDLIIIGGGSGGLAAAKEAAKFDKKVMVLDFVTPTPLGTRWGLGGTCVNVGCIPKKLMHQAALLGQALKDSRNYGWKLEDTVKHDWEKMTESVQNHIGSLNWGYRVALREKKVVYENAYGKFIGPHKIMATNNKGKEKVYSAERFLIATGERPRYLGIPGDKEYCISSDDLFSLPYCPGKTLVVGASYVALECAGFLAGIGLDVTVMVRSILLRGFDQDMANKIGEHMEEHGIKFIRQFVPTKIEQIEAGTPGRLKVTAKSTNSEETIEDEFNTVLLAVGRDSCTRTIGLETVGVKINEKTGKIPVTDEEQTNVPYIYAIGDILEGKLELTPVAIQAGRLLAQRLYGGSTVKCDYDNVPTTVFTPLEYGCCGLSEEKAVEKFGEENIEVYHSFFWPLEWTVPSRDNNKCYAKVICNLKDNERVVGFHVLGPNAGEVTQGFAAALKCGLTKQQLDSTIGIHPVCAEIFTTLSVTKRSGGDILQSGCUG
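Rat TrxR1 (90 nM in the dispensed reagent) was pre-reduced with 400 uM NADPH for 5 min at room temperature, then incubated with compound for 15 min. After 400 uM selenite was added, NADPH fluorescence (Ex 340/Em 450 nm) was followed for 8 min.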
mIDH1 inhibitor = inhibitors of human mutant IDH1 R132H. AID 602179. Potency, µM (series often up to 76.6 µM), for the others: top-dose activity change, negative = inhibition, usual class: inhibitors. IDH1-R132H enzyme, NADPH consumption, diaphorase/resazurin fluorescence. 0.093% of 390,000 active. O75874; note: % is set by controls: 0 for no effect and ±100 for the full control effect; nearly all actives have a fitted effect of over 65% in size
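IDH1-R132H (0.5 ug/mL dispensed) in pH 7.5 Tris buffer was preincubated 30 min with compound, then given a substrate mix of 0.016 mM NADPH and 2 mM alpha-KG for 80 min at room temperature; remaining NADPH was read by diaphorase/resazurin fluorescence.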
Mito fusion act = blocks mitochondrial division or promotes mitochondrial fusion; Potency, µM (doses to about 46.1 µM), for inactives: top-dose growth rescue (activation), actives largely listed as activators; 0.23% of 320,000 active; S. cerevisiae fusion-defective mutant growth rescue, CellTiterGlo 48 h; AID 485298; note: % of control where 0% means no effect; nearly all actives have a fitted effect of over 45% in size
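Yeast fusion mutant, YPEG (non-fermentable carbon), compound, 48 h at 37C non-permissive; CellTiterGlo added, 10 min RT, luminescence read. Rescued growth = division inhibition.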
Nrf2 inh = blocks Nrf2 signaling; AID 504444; 2.1% of 360,000 active; A549 ARE-Fluc reporter, luciferase luminescence, 18-24 h; Potency, µM (highest dose often 46 µM), without a hit: at the top dose activity change, negative = inhibition, actives largely listed as inhibitors; note: % is set by controls: 0 for no effect and ±100 for the full control effect; nearly all actives have a fitted effect of over 60% in size
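A549 ARE_Fluc cells (5000/well, 5% FBS OPTI-MEM) pre-incubated 2 h, then treated with compounds 18-24 h at 37C/5% CO2 in concentration-response. CellTiter-Fluor viability read first; BugLite luciferase luminescence after 15 min at room temperature gives Nrf2 activity.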
A549 viability = counter-screen for Nrf2 inhibitors: cytotoxicity in A549 cells | A549 ARE-Fluc cells, CellTiter-Fluor viability, 18-24 h | Potency, µM (highest dose often 46 µM), for the others: at the highest dose activity change, negative = cytotoxicity, usual class: inhibitors | 0.16% of 390,000 active; note: % is set by controls: 0 for no effect and ±100 for the full control effect
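A549 ARE_Fluc cells in 5% FBS OPTI-MEM were exposed to compounds in concentration-response for 18-24 h at 37 deg C. Viability was read by CellTiter-Fluor fluorescence (Ex 405/Em 525) after 30 min, before the luciferase read.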
TrxR1 substrate = substrates of rat thioredoxin reductase 1; O89049; purified TrxR1 substrate turnover, NADPH consumption readout; Potency, µM (titrated, usually from 114 µM), inactives show top-dose activity change, negative = substrate turnover; 0.01% of 390,000 active; AID 588456; note: % is set by controls: 0 for no effect and ±100 for the full control effect; nearly all actives have a fitted effect of over 50% in size
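Rat TrxR1, dispensed at 90 nM, was prereduced with 400 uM NADPH (final) for 5 min at ~22 deg C, then incubated with compound 15 min before 400 uM selenite. A first-read NADPH fluorescence drop versus no-compound background flagged substrates.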
An asterisk follows results filed as active; ? = inconclusive; · = no result given; ! = not confirmed by another sample; [ ] = another dose, or the depositor's remark. Calls come from the whole dose curve; as a rule, active = well fitted curve in the direction sought with a large enough effect; inconclusive = small, poorly fitted or top-dose-only effect, or another doubt; inactive = no such curve, though single readings can be large; an effect the other way counts as inactive or inconclusive. Potency is the fitted concentration of half-maximal effect.

SMILES	rTrxR1 inhibitor	mIDH1 inhibitor	Mito fusion act	Nrf2 inh	A549 viability	TrxR1 substrate
Cc1ccc(-c2nc(CN(C)C3CCOCC3)c(C)o2)s1	-7.0%	9.0%	-0.7%	-2.0%	3.7%	15.3%
Cc1cc(C)nc(SCC(=O)Nc2cccc(S(=O)(=O)N(C)C)c2)n1	6.5%[57.1 µM]	8.9%	12.8%	18.4µM*	-5.3%	1.1%[57.1 µM]
N#C/C(=C\c1cccc(Cl)c1)C(=O)c1ccccc1	11.2µM*	19.3%	-5.9%	?	-2.4%	4.6%[57.1 µM]
N/C(=N\OC(=O)N1CCOCC1)c1ccc(Cl)cc1	10.3%	-1.6%	3.7%	4.3%	-13.0%	4.5%
CCOC(=O)c1c(NC(=O)C2C3C=CC(CC3)C2C(=O)O)sc(C)c1CC (stereo not drawn)	-7.3%	-2.6%	7.08µM*	-21.3%	7.7%	6.8%[57.1 µM]
COc1ccc(OC)c(NC(=O)c2nc(S(=O)(=O)Cc3ccc(F)cc3)ncc2Cl)c1	0.708µM*	0.0%	·	?	?	1.0%
O=C(Cc1ccc(Cl)cc1)Nc1ccccc1Sc1ccccc1	-12.3%	0.9%	?	-16.6%	?	-10.2%
O=S(=O)(c1ccccc1)C1(S(=O)(=O)c2ccccc2)CCCC1	11.7%	3.5%	0.3%	-21.8%	-11.7%	1.5%
COc1ccc(NC(C)=O)cc1S(=O)(=O)N1CCn2cccc2C1C (stereo not drawn)	50.1µM*	-9.3%	-1.8%	-10.7%	0.7%	-10.8%
NS(=O)(=O)c1ccc(NC(=O)CSc2nc3ccccc3n2-c2ccccc2)cc1	6.4%	-2.8%	-5.5%	?	?	-0.4%
O=C(Nc1c(-c2ccccc2)nc2ccccn12)c1ccc(Br)cc1	12.8%	-22.5%	·	-19.7%[9.27 µM]	-13.7%	2.8%
COc1ccc(-c2nc3ccccc3s2)cc1NC(=O)COc1cccc(C)c1	71.0%	-8.1%	·	?	?	53.3%
Cc1cc2c(s1)c1cnn(Cc3ccc(F)cc3)c(=O)c1n2C	·	·	·	-13.1%	-7.6%	·
O=C1C(=O)N(CCN2CCOCC2)C(c2ccccn2)/C1=C(/O)c1ccccc1 (stereo not drawn)	17.8µM*	9.1%	0.2%	-3.2%	-2.8%	-5.3%
CCC(C)Nc1nc(N)c([N+](=O)[O-])c(Nc2ccccc2OC)n1 (stereo not drawn)	15.4%[57.1 µM]	-17.7%	?	14.6µM*	?	4.9%[57.1 µM]
COc1ccccc1N1CCN(C(=O)c2cc(-c3ccco3)on2)CC1	44.7µM*	6.7%	8.2%	3.0%	4.5%	3.2%
O=C(Cn1cccc1C(=O)c1ccccc1)NCCCc1ccccc1	1.1%	-2.3%	7.0%	-9.1%	1.6%	-9.5%
O=S1(=O)CCO[C@H]2CCCC[C@@H]2N1Cc1ccc(Cl)cc1	-10.5%	·	·	·	·	-5.7%
C=CCOc1ccc(/C(O)=C2/C(=O)C(=O)N(CCCN3CCOCC3)C2c2ccccc2)cc1 (stereo not drawn)	25.1µM*	-0.3%	·	6.9%	7.0%	-6.9%
Cc1ccc(OCC(=O)N2CCN(c3nnc(-c4ccc(C)cc4)c4ccccc34)CC2)cc1	4.7%[57.1 µM]	3.4%	?	18.4µM*	?	1.8%[57.1 µM]
COc1ccc(N2CC(C(=O)Nc3nnc(SCC(=O)NCc4ccco4)s3)CC2=O)cc1 (stereo not drawn)	?	16.9%	-1.9%	1.6%	0.3%	6.0%
CC(C)(C)c1ccc(-n2ncc3c2CCCC3NC(=O)C2=NNC(=O)CC2)cc1 (stereo not drawn)	-19.9%	0.0%	8.8%	8.2µM*	-19.1%	-11.9%
CN(CC(=O)Nc1ccc(Cl)c(C(F)(F)F)c1)CC(=O)NC1CCCCC1	-8.2%	-3.7%	-23.6%	11.6µM*	?	-14.6%
Cc1ccc(NC(=O)CN2C(=O)CSc3ccc(S(=O)(=O)N(C)C)cc32)cc1C	19.2%[57.1 µM]	0.0%	·	0.2%	13.3%	2.4%[57.1 µM]
CN(CC(=O)Nc1ccc(Cl)c(C(F)(F)F)c1)C(=O)c1ccc2c(c1)NC(=O)CS2	5.6%	-1.0%	-6.4%	20.6µM*	-15.9%	-6.1%
SMILES	rTrxR1 inhibitor	mIDH1 inhibitor	Mito fusion act	Nrf2 inh	A549 viability	TrxR1 substrate
CCCNc1nc(C#N)nc(Nc2ccccc2)n1	·	·	·	6.1%	-4.7%	·
O=C(Nc1ccc(NC(=O)c2ccco2)nc1)c1cccc(F)c1	-2.0%	-11.4%	-2.0%	?	9.8%	-1.7%
N#C/C(=C\c1coc2ccc(O)cc2c1=O)C(=O)Nc1nc2ccccc2s1	14.1µM*	?	7.8%	-17.9%	?	-2.6%
CCc1cccc(CC)c1NC(=S)NCCc1c(C)[nH]c2ccccc12	-1.7%	-3.0%	-11.6%	?	4.0%	-0.1%
CSCC(=O)N1CCCC(CO)(Cc2ccccc2C)C1 (stereo not drawn)	16.6%	5.0%	22.4µM*	0.4%	1.5%	5.2%
COc1cc(F)c(S(=O)(=O)N2CCCN(S(=O)(=O)c3cccc(N)c3)CC2)c(F)c1	·	·	·	25.9µM*!	10.3%	·
COc1cc(/C=C(\C#N)C(=O)Nc2ccccn2)ccc1O	?	15.1%	-2.9%	39.4%	-2.2%	-11.4%[57.1 µM]
OC(COc1ccc(OCC(O)CN2CCCCCC2)cc1)CN1CCCCCC1 (stereo not drawn)	-5.1%[57.1 µM]	-1.5%	-2.8%	·	2.59µM*	2.7%[57.1 µM]
COc1ccc(C)cc1NC(=O)C(Sc1nnc(-c2ccncc2)n1-c1ccc(Cl)cc1)c1ccccc1 (stereo not drawn)	25.0%[57.1 µM]	-19.1%	14.0%	25.9µM*	-0.8%	7.4%[57.1 µM]
Cc1cccc(NC(c2ccc(C)s2)c2ccc3ccc(C)nc3c2O)n1 (stereo not drawn)	70.8µM*	-0.4%	-15.8%	-4.3%	-1.8%	-5.4%
O=C(CCNS(=O)(=O)c1ccc(Br)cc1)NC1CCCCC1	2.1%	-6.9%	6.3%	-8.3%	-1.9%	0.9%
O=C(c1ccc(N2CCCC2)c([N+](=O)[O-])c1)N1CCc2ccccc2C1	4.9%[57.1 µM]	13.6%	?	?	-20.8%	4.2%[57.1 µM]
O=[N+]([O-])c1ccc(/C=C/c2ccnc3ccccc23)c([N+](=O)[O-])c1	4.6%	·	·	·	·	3.5%

Screening results from PubChem.
